# Reference: PubChem BioAssay (Tox21)
# A number with no mark means an inactive call. Records with an inconclusive call do not appear. A call without a number means that no potency is given here. The source made the active and inactive calls. Unless noted, calls follow the shape of the dose curve; as a rule, active = well fitted curve in the direction sought with a large enough effect in the repeat runs; inconclusive = weak or mixed curves; inactive = no such curve, though single readings can be large; an effect the other way counts as inactive or inconclusive.
# Legend:
# [1] = Human pregnane X receptor (PXR) small molecule agonists, qHTS cell viability counter screen (AID 1346977); also: nearly all actives have a fitted effect of over 50% in size
# Method in brief: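 Readout is CellTiter-Fluor fluorescence from PXR-Luc HepG2 cells. Plated cells rested 5hr, then were treated with compounds for 24hr at 37C and 5% CO2, with reagent present during the last hour.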
# [2] = Caspase-3/7 induction in HepG2 cells by small molecules, qHTS assay (AID 1346978); also: nearly all actives have a fitted effect of over 15% in size
# Method in brief: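 Wild-type HepG2 cells, 2,000/well, settled 5 hr at 37 C and 5% CO2, then compound-treated for 17 hr; caspase-3/7 activity read by luminescent Caspase-Glo 3/7 after 30 min at room temperature.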
# [3] = Caspase-3/7 induction in CHO-K1 cells by small molecules, qHTS cell viability counter screen (AID 1346979); also: nearly all actives have a fitted effect of over 35% in size
# Method in brief: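 To flag cytotoxic compounds, treated CHO-K1 wild-type cells were given CellTiter-Fluor at 16hr and read fluorescently after 1hr at 37C; the caspase-3/7 luminescence was measured in these same wells.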
# [4] = Caspase-3/7 induction in CHO-K1 cells by small molecules, qHTS assay (AID 1346980); also: nearly all actives have a fitted effect of over 15% in size
# Method in brief: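 Wild-type CHO-K1 cells exposed to compounds for 17hr at 37 C, 5% CO2. Caspase-3/7 activity then measured by Caspase-Glo 3/7 luminescence after 30min at room temperature.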
# [5] = Caspase-3/7 induction in HepG2 cells by small molecules, qHTS cell viability counter screen (AID 1346981); also: series mostly up to about 92 µM; nearly all actives have a fitted effect of over 30% in size
# Method in brief: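 CellTiter-Fluor fluorescence measured viability in the same wells used for Caspase-Glo 3/7. HepG2 (wild type) at 2,000 cells/well were pre-incubated 5 hr, dosed, and given reagent at 16 hr, with 1 hr further at 37C.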
# [6] = target: Nuclear receptor subfamily 1 group I member 2 (Homo sapiens) (UniProt O75469); test: Human pregnane X receptor (PXR) small molecule agonists, qHTS assay (AID 1346982); also: nearly all actives have a fitted effect of over 35% in size; also: potency is read from the fitted curve at half-maximal effect
# Chain of Nuclear receptor subfamily 1 group I member 2 (Homo sapiens) (O75469 whole entry, looked up): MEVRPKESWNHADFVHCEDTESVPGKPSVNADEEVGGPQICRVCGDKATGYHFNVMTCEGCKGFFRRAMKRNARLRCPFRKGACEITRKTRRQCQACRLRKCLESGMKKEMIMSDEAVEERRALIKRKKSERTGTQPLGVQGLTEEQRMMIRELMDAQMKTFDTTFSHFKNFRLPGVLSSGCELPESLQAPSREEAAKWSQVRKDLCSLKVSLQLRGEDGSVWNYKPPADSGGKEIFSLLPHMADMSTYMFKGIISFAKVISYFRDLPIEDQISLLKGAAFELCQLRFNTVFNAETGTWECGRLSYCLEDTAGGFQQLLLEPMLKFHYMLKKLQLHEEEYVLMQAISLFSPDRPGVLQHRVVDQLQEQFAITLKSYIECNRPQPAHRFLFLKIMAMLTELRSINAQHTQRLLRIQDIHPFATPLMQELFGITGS
# Method in brief: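 Agonist mode: luminescence from ONE-Glo after 24 h compound exposure at 37C in HepG2 cells carrying hPXR-responsive CYP3A4 luciferase, plated in charcoal-stripped serum medium 5 h beforehand.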
# [7] = target: Cytochrome P450 2D6 (Homo sapiens) (UniProt P10635); test: Cytochrome P450 Family 2 Subfamily D Member 6 (CYP2D6) small molecule antagonists: luciferase reporter qHTS assay (AID 1671196); also: nearly all actives have a fitted effect of over 50% in size; also: potency is read from the fitted curve at half-maximal effect
# Chain of Cytochrome P450 2D6 (Homo sapiens) (P10635 whole entry, looked up): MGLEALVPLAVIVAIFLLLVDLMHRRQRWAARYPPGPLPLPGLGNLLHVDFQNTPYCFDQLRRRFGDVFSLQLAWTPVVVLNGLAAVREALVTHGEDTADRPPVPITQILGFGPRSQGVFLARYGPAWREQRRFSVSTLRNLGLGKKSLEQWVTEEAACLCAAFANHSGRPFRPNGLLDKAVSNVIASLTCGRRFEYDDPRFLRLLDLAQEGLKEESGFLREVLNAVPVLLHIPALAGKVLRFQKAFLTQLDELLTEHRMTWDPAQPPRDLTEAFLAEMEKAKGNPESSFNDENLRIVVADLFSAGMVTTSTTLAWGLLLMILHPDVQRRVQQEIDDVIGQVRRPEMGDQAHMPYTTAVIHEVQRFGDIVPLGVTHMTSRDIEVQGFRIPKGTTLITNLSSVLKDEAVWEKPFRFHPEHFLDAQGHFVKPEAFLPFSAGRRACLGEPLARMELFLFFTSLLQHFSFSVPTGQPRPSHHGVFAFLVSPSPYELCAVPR
# Method in brief: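 CYP2D6 activity was followed as luminescence from its luciferin product after a 1 h NADPH-driven reaction at room temperature. Enzyme-substrate mix and compound were pre-incubated for 10 min, and the signal was read 20 min after adding detection reagent.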
# [8] = target: Cytochrome P450 2C9 (Homo sapiens) (UniProt P11712); test: Cytochrome P450 Family 2 Subfamily C Member 9 (CYP2C9) small molecule antagonists: luciferase reporter qHTS assay (AID 1671198); also: nearly all actives have a fitted effect of over 50% in size; also: potency is read from the fitted curve at half-maximal effect
# Chain of Cytochrome P450 2C9 (Homo sapiens) (P11712 whole entry, looked up): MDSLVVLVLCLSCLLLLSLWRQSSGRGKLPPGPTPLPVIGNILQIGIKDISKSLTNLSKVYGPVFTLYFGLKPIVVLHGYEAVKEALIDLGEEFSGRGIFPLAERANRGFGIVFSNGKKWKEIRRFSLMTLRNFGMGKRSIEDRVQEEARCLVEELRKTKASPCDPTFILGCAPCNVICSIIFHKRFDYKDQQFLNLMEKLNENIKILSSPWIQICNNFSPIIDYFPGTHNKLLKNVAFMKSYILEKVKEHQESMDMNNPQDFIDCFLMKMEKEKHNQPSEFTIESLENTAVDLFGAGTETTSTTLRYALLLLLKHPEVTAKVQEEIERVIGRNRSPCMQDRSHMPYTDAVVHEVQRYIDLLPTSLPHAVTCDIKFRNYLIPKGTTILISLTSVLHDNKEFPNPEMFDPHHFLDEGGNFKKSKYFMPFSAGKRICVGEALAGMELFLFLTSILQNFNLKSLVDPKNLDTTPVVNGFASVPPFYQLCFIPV
# Method in brief: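 P450-Glo proluciferin substrate with CYP2C9 enzyme; 10 min RT preincubation, then NADPH regeneration 1 h at 37C; luciferin detection reagent 20 min RT, luminescence in relative luminescence units.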
# [9] = target: Cytochrome P450 1A2 (Homo sapiens) (UniProt P05177); test: Cytochrome P450 Family 1 Subfamily A Member 2 (CYP1A2) small molecule antagonists: luciferase reporter qHTS assay (AID 1671199); also: nearly all actives have a fitted effect of over 50% in size; also: potency is read from the fitted curve at half-maximal effect
# Chain of Cytochrome P450 1A2 (Homo sapiens) (P05177 whole entry, looked up): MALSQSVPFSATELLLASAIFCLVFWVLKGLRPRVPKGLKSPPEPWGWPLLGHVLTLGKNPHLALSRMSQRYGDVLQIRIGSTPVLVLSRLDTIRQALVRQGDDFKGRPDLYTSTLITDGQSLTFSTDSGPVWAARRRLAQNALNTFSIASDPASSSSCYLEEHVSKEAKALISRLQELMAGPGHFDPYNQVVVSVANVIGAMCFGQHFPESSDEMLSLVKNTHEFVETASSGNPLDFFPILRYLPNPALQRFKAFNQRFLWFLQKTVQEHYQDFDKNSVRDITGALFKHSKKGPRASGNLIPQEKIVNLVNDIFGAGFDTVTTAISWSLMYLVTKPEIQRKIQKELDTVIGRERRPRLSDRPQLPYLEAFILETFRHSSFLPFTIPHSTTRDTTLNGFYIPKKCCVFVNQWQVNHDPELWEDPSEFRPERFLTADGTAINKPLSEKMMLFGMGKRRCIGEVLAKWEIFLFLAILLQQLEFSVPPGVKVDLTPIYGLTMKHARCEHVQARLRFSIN
# Method in brief: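 Luminescence from luciferin formed by CYP1A2 from a proluciferin substrate, read 20 min after detection reagent. Compound was pre-incubated 10 min with enzyme-substrate, and reaction started with NADPH regeneration solution for 1 h at room temperature; furafylline control.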
# [10] = target: Voltage-gated inwardly rectifying potassium channel KCNH2 (Homo sapiens) (UniProt Q12809); test: Human Ether-a-go-go-Related Gene (hERG) channel small molecule antagonists: fluorescence cell-based qHTS assay (AID 1671200); also: nearly all actives have a fitted effect of over 50% in size; also: potency is read from the fitted curve at half-maximal effect
# Chain of Voltage-gated inwardly rectifying potassium channel KCNH2 (Homo sapiens) (Q12809 whole entry, looked up): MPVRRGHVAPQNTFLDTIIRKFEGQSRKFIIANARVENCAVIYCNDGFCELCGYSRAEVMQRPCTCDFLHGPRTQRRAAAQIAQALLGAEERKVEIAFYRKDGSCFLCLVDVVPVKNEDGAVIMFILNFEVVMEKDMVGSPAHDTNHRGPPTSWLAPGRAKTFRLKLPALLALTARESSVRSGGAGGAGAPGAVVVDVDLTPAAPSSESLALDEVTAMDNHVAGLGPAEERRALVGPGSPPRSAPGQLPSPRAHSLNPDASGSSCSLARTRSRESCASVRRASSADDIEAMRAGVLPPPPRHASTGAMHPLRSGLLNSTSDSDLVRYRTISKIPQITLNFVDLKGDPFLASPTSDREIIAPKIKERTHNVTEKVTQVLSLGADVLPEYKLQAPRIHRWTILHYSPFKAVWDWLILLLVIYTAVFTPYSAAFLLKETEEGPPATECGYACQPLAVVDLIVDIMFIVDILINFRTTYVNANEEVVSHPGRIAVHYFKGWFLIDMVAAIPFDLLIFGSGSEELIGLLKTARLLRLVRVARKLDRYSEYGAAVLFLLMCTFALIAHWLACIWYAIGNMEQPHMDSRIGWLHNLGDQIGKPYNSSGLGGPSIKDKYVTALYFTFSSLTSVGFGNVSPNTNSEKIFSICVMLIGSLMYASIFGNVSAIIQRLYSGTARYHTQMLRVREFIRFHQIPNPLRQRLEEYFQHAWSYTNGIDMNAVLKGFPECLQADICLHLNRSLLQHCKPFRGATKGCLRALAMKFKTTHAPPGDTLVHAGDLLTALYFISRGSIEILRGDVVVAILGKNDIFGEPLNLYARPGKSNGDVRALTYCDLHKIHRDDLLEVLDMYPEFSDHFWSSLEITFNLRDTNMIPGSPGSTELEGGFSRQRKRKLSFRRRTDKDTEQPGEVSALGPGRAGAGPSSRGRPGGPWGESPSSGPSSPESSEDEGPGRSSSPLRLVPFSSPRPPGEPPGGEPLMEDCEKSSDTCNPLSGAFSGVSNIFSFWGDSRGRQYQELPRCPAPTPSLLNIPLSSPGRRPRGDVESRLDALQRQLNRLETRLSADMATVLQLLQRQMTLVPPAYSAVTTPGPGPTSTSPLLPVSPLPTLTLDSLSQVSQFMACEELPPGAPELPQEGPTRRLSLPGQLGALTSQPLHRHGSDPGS
# Method in brief: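 Measured: Tl+ flux via fluorescence (480/540 nm) in hERG-expressing U2OS cells after 1 h dye loading at room temperature.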
# [11] = target: Cytochrome P450 3A4 (Homo sapiens) (UniProt P08684); test: Cytochrome P450 Family 3 Subfamily A Member 4 (CYP3A4) small molecule antagonists: luciferase reporter qHTS assay (AID 1671201)
# Chain of Cytochrome P450 3A4 (Homo sapiens) (P08684 whole entry, looked up): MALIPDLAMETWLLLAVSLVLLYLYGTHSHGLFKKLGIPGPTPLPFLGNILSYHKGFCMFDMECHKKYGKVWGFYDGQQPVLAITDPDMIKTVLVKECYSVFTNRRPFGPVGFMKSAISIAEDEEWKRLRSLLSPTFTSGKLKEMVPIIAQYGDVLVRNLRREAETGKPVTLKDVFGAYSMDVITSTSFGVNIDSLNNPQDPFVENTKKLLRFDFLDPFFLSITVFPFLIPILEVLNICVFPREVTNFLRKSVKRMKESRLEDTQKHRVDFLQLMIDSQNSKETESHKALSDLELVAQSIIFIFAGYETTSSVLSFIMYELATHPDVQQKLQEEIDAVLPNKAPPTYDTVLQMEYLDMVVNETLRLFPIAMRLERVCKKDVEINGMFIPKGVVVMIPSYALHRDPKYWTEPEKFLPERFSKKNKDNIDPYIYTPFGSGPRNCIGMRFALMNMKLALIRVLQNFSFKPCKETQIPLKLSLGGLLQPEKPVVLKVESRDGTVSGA
# Method in brief: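 Setup: enzyme-substrate mix, compound pin transfer, 10 min RT. Reaction: NADPH regeneration solution, 1 h RT. Readout: detection reagent stops turnover, luminescence measured after 20 min, expressed in relative luminescence units.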
# [12] = target: Thyrotropin-releasing hormone receptor (Homo sapiens) (UniProt P34981); test: qHTS assay to identify small molecule agonists of the thyrotropin-releasing hormone receptor (TRHR) signaling pathway (AID 1346891; calls by dose curve;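 also: HEK293 cells expressing TRHR with calcium dye readout; series mostly up to about 58 µM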)
# Chain of Thyrotropin-releasing hormone receptor (Homo sapiens) (P34981 whole entry, looked up): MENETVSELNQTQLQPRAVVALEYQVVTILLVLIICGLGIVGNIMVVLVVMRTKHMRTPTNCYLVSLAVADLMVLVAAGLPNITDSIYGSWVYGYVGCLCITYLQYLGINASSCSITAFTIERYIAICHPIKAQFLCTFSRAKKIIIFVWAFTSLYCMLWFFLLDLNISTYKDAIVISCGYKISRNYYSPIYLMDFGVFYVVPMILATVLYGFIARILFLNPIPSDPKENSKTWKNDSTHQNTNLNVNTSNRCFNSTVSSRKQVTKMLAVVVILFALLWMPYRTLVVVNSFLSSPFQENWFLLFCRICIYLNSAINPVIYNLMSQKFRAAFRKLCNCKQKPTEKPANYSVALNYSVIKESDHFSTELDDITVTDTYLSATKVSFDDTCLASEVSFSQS
# Method in brief: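 In 1536-format, 1500 TRHR-Hek293 cells per well grew 18 h, took up calcium dye for 2 h at 37 °C, received compound, and were read kinetically; 15-point titrations, triplicates.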
# [13] = target: Nuclear receptor subfamily 1 group I member 2 (Rattus norvegicus) (UniProt Q9R1A7); test: Rat pregnane X receptor (rPXR) activation by small molecules, qHTS assay (AID 1346983); settings: rPXR luciferase reporter cells, One-Glo luminescence, 24 h; max activation: active compounds read high; also: nearly all actives have a fitted effect of over 20% in size
# Chain of Nuclear receptor subfamily 1 group I member 2 (Rattus norvegicus) (Q9R1A7 whole entry, looked up): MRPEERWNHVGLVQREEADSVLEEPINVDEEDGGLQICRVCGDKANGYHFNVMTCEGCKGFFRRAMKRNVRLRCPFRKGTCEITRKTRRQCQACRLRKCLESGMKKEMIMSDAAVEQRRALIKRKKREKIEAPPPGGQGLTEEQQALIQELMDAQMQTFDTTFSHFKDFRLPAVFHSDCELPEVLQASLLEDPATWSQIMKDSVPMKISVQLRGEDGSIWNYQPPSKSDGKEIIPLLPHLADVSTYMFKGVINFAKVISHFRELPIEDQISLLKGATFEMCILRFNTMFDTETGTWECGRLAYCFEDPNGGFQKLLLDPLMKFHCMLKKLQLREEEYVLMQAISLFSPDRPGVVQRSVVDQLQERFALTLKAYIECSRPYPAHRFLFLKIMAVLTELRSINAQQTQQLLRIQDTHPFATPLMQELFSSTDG
# Method in brief: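 Cell-based rPXR activation assay: rPXR cells, 2,000 per well, rested 5hr at 37 C, then exposed to compounds in DMSO for 24 hr at 37 C. Luciferase activity read by One-Glo luminescence after 30 min at room temperature.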
# [14] = target: Nuclear receptor subfamily 1 group I member 2 (Homo sapiens) (UniProt O75469); test: CYP3A4 induction through human pregnane X receptor (PXR) by small molecules, qHTS assay (AID 1346984); also: nearly all actives have a fitted effect of over 40% in size
# Method in brief: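 Read-out is luminescence after One-Glo addition, following a 3 hr, 37C incubation with Luciferin-IPA CYP3A4 substrate (3uM final). Before that, compounds were on DPX-2 cells (HepG2 co-transfected with PXR element plus CYP3A4-promoter luciferase) for 24 hr at 37C.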
# [15] = target: Nuclear receptor subfamily 1 group I member 2 (Homo sapiens) (UniProt O75469); test: Human pregnane X receptor (PXR) activation by small molecules, qHTS assay (AID 1346985); also: nearly all actives have a fitted effect of over 40% in size
# Method in brief: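 DPX-2 cells (HepG2 co-transfected with a PXR response element and a CYP3A4-promoter luciferase construct) were seeded at 2,000 per well, rested 5 hr at 37C, then exposed to DMSO-dissolved compounds for 24 hr. Activation was read as luciferase luminescence.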
# [16] = target: Cytochrome P450 2C19 (Homo sapiens) (UniProt P33261); test: Cytochrome P450 Family 2 Subfamily C Member 19 (CYP2C19) small molecule antagonists: luciferase reporter qHTS assay (AID 1671197); also: nearly all actives have a fitted effect of over 65% in size; also: potency is read from the fitted curve at half-maximal effect
# Chain of Cytochrome P450 2C19 (Homo sapiens) (P33261 whole entry, looked up): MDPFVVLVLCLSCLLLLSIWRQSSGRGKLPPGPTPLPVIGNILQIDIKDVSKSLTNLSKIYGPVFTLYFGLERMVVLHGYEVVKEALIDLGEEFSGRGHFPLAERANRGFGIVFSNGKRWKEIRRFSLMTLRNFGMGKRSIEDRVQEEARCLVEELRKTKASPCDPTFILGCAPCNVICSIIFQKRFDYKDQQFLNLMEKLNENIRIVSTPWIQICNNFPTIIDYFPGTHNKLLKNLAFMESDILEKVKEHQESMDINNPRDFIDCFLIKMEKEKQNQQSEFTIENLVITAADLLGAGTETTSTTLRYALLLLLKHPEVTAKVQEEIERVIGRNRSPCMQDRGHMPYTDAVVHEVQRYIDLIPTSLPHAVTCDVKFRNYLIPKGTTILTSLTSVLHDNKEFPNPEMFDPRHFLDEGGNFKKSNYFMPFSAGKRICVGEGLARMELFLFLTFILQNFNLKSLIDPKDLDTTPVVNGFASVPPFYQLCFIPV
# Method in brief: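 Compounds were tested on CYP2C19 activity via proluciferin conversion to luciferin. The 37C, 1 h reaction followed NADPH addition; detection reagent stopped it.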
Compound,Potency [1],outcome [2],Potency [3],outcome [4],outcome [5],Potency [6],Potency [7],Potency [8],Potency [9],Potency [10],Potency [11],outcome [12],max activation [13],Potency [14],Potency [15],Potency [16]
COc1ccc(NC(C)=O)cc1,inactive,inactive,inactive,inactive,inactive,inactive,41 µM (active),inactive,36.5 µM (active),inactive,inactive,,,,,
NC(=O)CCCCC1CCSS1 (configuration not stated),,inactive,inactive,inactive,,inactive,inactive,inactive,inactive,inactive,inactive,inactive,-4.58%,inactive,inactive,inactive
C=C(C)[C@H]1CC=C(C)CC1,inactive,inactive,inactive,inactive,inactive,61.1 µM (active),35.6 µM (active),inactive,,inactive,inactive,,,,,inactive
O=[N+]([O-])c1ccc(Oc2ccc([N+](=O)[O-])cc2)cc1,inactive,inactive,inactive,inactive,inactive,inactive,inactive,,inactive,39.8 µM (active),inactive,,,,,1.82 µM (active)
CO,,inactive,,inactive,inactive,,,,,inactive,,inactive,-1.84%,,,
Nc1[nH]c(=O)ncc1F,inactive,inactive,inactive,inactive,inactive,inactive,inactive,,inactive,inactive,inactive,,-0.668%,inactive,inactive,
COC(=O)CCCCCCCCC(=O)OC,,inactive,,inactive,inactive,inactive,inactive,,,inactive,inactive,inactive,,,,
COC(=O)C1=C(C)NC(C)=C(C(=O)OCC(C)=O)C1c1ccccc1[N+](=O)[O-] (configuration not stated),,inactive,inactive,inactive,inactive,,inactive,13.8 µM (active),2.45 µM (active),inactive,,inactive,,,,
CCCCCCCCCCC1CO1 (configuration not stated),,inactive,,inactive,inactive,inactive,,inactive,,inactive,inactive,inactive,,,,inactive
COC[C@H](c1ccc(C(F)(F)F)cc1)N1CCN(C2(C)CCN(C(=O)c3c(C)ncnc3C)CC2)C[C@H]1C,,inactive,inactive,inactive,inactive,inactive,34.7 µM (active),inactive,inactive,,,inactive,,,,
CCCc1ccc(N)cc1,,inactive,inactive,inactive,inactive,,inactive,,35.6 µM (active),inactive,,inactive,,,,35.6 µM (active)
CO[Si](CCCNCCC[Si](OC)(OC)OC)(OC)OC,,inactive,inactive,inactive,inactive,,inactive,,,inactive,inactive,inactive,,,,inactive
OCC(O)[C@@H](O)[C@H](O)[C@H](O)CO[C@H]1O[C@H](CO)[C@@H](O)[C@H](O)[C@H]1O (some centres not stated),,inactive,inactive,inactive,inactive,inactive,inactive,,,inactive,inactive,inactive,,,,
N#CCN(CC#N)CCN(CC#N)CC#N,,inactive,inactive,inactive,inactive,inactive,inactive,,,inactive,inactive,inactive,,,,
COc1cc(C)cc(O)c1,inactive,inactive,inactive,inactive,inactive,inactive,inactive,,35.6 µM (active),inactive,inactive,,,,,inactive
Nc1ccn(C2CO[C@H](CO)O2)c(=O)n1 (some centres not stated),inactive,inactive,inactive,inactive,inactive,inactive,inactive,inactive,inactive,inactive,inactive,,,,,inactive
O=C(O)CCNC(=O)c1ccc(N=Nc2ccc(O)c(C(=O)O)c2)cc1,,inactive,,inactive,,inactive,inactive,,inactive,inactive,inactive,inactive,-1.98%,inactive,inactive,inactive
